From PubChem BioAssay (Tox21) come the findings set out here.

Several values for one entry are separate records, joined by “and”; a condition that tells them apart may be missing. Equal values may be shown once. Inconclusive results are not listed. Some structures have more than one record in an assay (separate samples or runs), and their calls can disagree. Activity calls are given as the source filed them. Unless noted, calls come from the whole dose curve; as a rule, active = well fitted curve in the direction sought with a large enough effect in the repeat runs; inconclusive = weak or mixed curves; inactive = no such curve, though single readings can be large; an effect the other way counts as inactive or inconclusive.

Experiment [1] can be described thus: qHTS assay to identify small molecule agonists of the peroxisome proliferator-activated receptor delta (PPARd) signaling pathway - cell viability counter screen (AID 743211). Note: nearly all actives have a fitted effect of over 55% in size. Note: potency is the fitted concentration of half-maximal effect. The method, boiled down: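 Viability of GeneBLAzer PPARd UAS-bla HEK293H cells was assessed after 17 h compound incubation at 37C, using CellTiter-Glo reagent added after the reporter read and luminescence recorded 30 min later.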

Experiment [2] deals with Peroxisome proliferator-activated receptor delta (Homo sapiens) (UniProt Q03181). The experiment is described as follows: qHTS assay to identify small molecule agonists of the peroxisome proliferator-activated receptor delta (PPARd) signaling pathway (AID 743212; calls by dose curve;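 note: HEK293H cells with PPARd UAS beta-lactamase reporter GeneBLAzer system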). The method, boiled down: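 Beta-lactamase reporter readout: a ratiometric FRET signal from the LiveBLAzer substrate after 2 h at room temperature. Compound exposure at 37 °C in PPARδ-bla HEK293H cells driven by an upstream activator sequence.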
(In qHTS, concentration-response curves come from the screen itself.)

The nature of experiment [3]: qHTS assay to identify small molecule antagonists of the peroxisome proliferator-activated receptor delta (PPARd) signaling pathway - cell viability counter screen (AID 743213). Note: nearly all actives have a fitted effect of over 50% in size. Note: potency is the fitted concentration of half-maximal effect. The method, boiled down: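 Luminescence from CellTiter-Glo, added after the bla read and incubated 30 min at room temperature, gives viability of HEK293H PPARd-bla cells exposed to compounds for 17 h at 37 C with 300 nM L165041.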

Experiment [4] has as its target Bile acid receptor (Homo sapiens) (UniProt Q96RI1). The experiment in a line: qHTS assay to identify small molecule antagonists of the farnesoid-X-receptor (FXR) signaling pathway (AID 743217; active = well fitted inhibition curve with a large enough effect in the signal ratio in the repeat runs, not every such curve was filed as active; the % refers to the signal ratio). The method, boiled down: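 Test compounds are pin-transferred onto FXR-bla HEK 293T cells, then chenodeoxycholic acid is added at 50 uM final. After 16 h at 37 °C, LiveBLAzer B/G substrate is applied for 2 h at room temperature and fluorescence read.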

The target is the same in experiment [5]. The experiment in a line: qHTS assay to identify small molecule agonists of the farnesoid-X-receptor (FXR) signaling pathway (AID 743220; active = well fitted activation curve with a large enough effect in the signal ratio in the repeat runs, not every such curve was filed as active; the % refers to the signal ratio). The method, boiled down:
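FXR-UAS-bla HEK 293T cells carrying a UAS-driven beta-lactamase reporter were plated for 5 h at 37C/5% CO2, then exposed to DMSO-dissolved Tox21 10K compounds for 16 h at 37C. A LiveBLAzer B/G FRET substrate was loaded for 2 h at room temperature before fluorescence reading.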

Experiment [6] is described as follows: qHTS assay to identify small molecule antagonists of the farnesoid-X-receptor (FXR) signaling pathway - cell viability counter screen (AID 743221; active = well fitted cell-killing curve with a large enough effect in the repeat runs, not every such curve was filed as active; note: nearly all actives have a fitted effect of over 50% in size; note: potency is the fitted concentration of half-maximal effect). The method, boiled down:
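Quantitative HTS of the Tox21 10K library run in parallel with the beta-lactamase reporter read. HEK 293T cells carrying a UAS-driven bla reporter got compound and 50 uM CDCA (final) for 16 h; ATP-based luminescence followed.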

Experiment [7] has as its target Vitamin D3 receptor (Homo sapiens) (UniProt P11473). The experiment is described as follows: qHTS assay to identify small molecule agonists of the vitamin D receptor (VDR) signaling pathway (AID 743222; calls by dose curve). The method, boiled down: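 Tox21 cell reporter format: VDR-bla line, 16 h compound exposure in 5% CO2 at 37C, then fluorescence intensity after 2 h with LiveBLAzer B/G FRET substrate.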

Experiment [8] has the same target. The experiment is described as follows: qHTS assay to identify small molecule antagonists of the vitamin D receptor (VDR) signaling pathway (AID 743223; active = well fitted inhibition curve with a large enough effect in the signal ratio in the repeat runs, not every such curve was filed as active; the % refers to the signal ratio; note: potency is the fitted concentration of half-maximal effect). The method, boiled down:
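Fluorescence from LiveBLAzer B/G FRET substrate, read after 2 h at room temperature, reflects beta-lactamase reporter activity in VDR-bla cells treated 16 h at 37C with compounds and agonist 1alpha,25-dihydroxyvitamin D3 (3 nM final).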

Experiment [9] is described as follows: qHTS assay to identify small molecule agonists of the vitamin D receptor (VDR) signaling pathway - cell viability counter screen (AID 743224). Note: nearly all actives have a fitted effect of over 50% in size. Note: potency is the fitted concentration of half-maximal effect. The method, boiled down:
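CellTiter-Glo viability readout on VDR-bla cells, measured after 16 h of compound treatment at 37C in the same wells.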

Experiment [10] can be described thus: qHTS assay to identify small molecule antagonists of the vitamin D receptor (VDR) signaling pathway - cell viability counter screen (AID 743225). Note: nearly all actives have a fitted effect of over 50% in size. Note: potency is the fitted concentration of half-maximal effect. Put shortly:
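Cells (VDR-UAS-bla HEK 293T) are plated, rested 4 h at 37C, dosed with compound and 3 nM final 1-alpha,25-dihydroxy vitamin D3, and incubated 16 h. Viability is taken from CellTiter-Glo luminescence in the reporter wells.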

Experiment [11] can be described thus: qHTS assay to identify small molecule agonists of the endoplasmic reticulum stress response signaling pathway (AID 1159516; active = well fitted activation curve with a large enough effect in the signal ratio in the repeat runs, not every such curve was filed as active; the % refers to the signal ratio). Put shortly: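 Fluorescence at 460 and 530 nm (405 nm excitation) reports beta-lactamase from an ER stress response element in HeLa cells treated 5 hr at 37 C.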
The nature of experiment [12]: qHTS assay to identify small molecule agonists of the endoplasmic reticulum stress response signaling pathway - cell viability counter screen (AID 1159517; calls by dose curve; note: nearly all actives have a fitted effect of over 50% in size; note: potency is the fitted concentration of half-maximal effect). The method, boiled down: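 ESRE-bla HeLa cells (1,500/well) were plated overnight at 37 C and exposed to compounds for 5 hr. After the 2 hr beta-lactamase substrate read, CellTiter-Glo went into the same wells, and luminescence was read after 30 min at room temperature.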

A short description of experiment [13]: qHTS assay to identify small molecule antagonists of the retinoid-related orphan receptor gamma (ROR-gamma) signaling pathway - cell viability counter screen (AID 1159520). Note: nearly all actives have a fitted effect of over 50% in size. Note: potency is the fitted concentration of half-maximal effect. Put shortly:
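Cytotoxicity was read from cellular ATP (CellTiter-Glo luminescence) after 16 hr at 37 C with 1 uM doxycycline induction. The inducer was added 2 hr after compound transfer to Tet-on ROR gamma CHO cells.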

The target in experiment [14] is Nuclear receptor ROR-gamma (Homo sapiens) (UniProt P51449). The experiment in a line: qHTS assay to identify small molecule antagonists of the retinoid-related orphan receptor gamma (ROR-gamma) signaling pathway (AID 1159521; note: nearly all actives have a fitted effect of over 50% in size; note: potency is the fitted concentration of half-maximal effect). Put shortly:
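RORγ antagonism is scored from reduced reporter luminescence in Tet-on CHO cells. Induction used 1 uM final doxycycline hyclate for 16 h at 37 C, following a 2 h compound exposure.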

A short description of experiment [15]: qHTS assay to identify small molecule agonists of the AP-1 signaling pathway - cell viability counter screen (AID 1159525; calls by dose curve; note: nearly all actives have a fitted effect of over 55% in size; note: potency is the fitted concentration of half-maximal effect). Put shortly: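 Intracellular ATP by Cell Titer Glo luminescence (30 min, RT) in the same ME-180 AP-1-bla wells after the 5 h compound exposure at 37 °C. Normalised to tetra n-octyl ammonium bromide and DMSO controls.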
A short description of experiment [16]: qHTS assay to identify small molecule agonists of the AP-1 signaling pathway (AID 1159526; calls by dose curve).
The target of experiment [17] is Retinoic acid receptor RXR-alpha (Homo sapiens) (UniProt P19793). The experiment in a line: qHTS assay to identify small molecule agonists of the RXR signaling pathway (AID 1159527; calls by dose curve; note: nearly all actives have a fitted effect of over 35% in size). The method, boiled down: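 qHTS of the Tox21 10K library in GeneBLAzer RXR-alpha HEK 293T cells carrying a beta-lactamase reporter […]; 16 hr treatment, 9-cis retinoic acid as agonist control, FRET read-out.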

The target in experiment [18] is Peroxisome proliferator-activated receptor delta (Homo sapiens) (UniProt Q03181). The experiment in a line: qHTS assay to identify small molecule antagonists of the peroxisome proliferator-activated receptor delta (PPARd) signaling pathway (AID 743215; active = well fitted inhibition curve with a large enough effect in the signal ratio in the repeat runs, not every such curve was filed as active; the % refers to the signal ratio;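 note: cells stimulated with agonist L165041 at 300 nM final during compound exposure; series mostly up to about 62 µM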). The method, boiled down:
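Here, a reporter line (HEK293H, beta-lactamase under a UAS) measures PPARd signaling. Compounds are tested against agonist L165041 at 300 nM final concentration over 17 h at 37 C, with fluorescence read after substrate.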

Experiment [19] in a line: qHTS assay to identify small molecule agonists of the farnesoid-X-receptor (FXR) signaling pathway - cell viability counter screen (AID 743218). Note: nearly all actives have a fitted effect of over 45% in size. Note: potency is the fitted concentration of half-maximal effect. Put shortly: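 Quantitative HTS counter screen measuring ATP-based viability via CellTiter-Glo luminescence in HEK 293T cells carrying a UAS-driven beta-lactamase reporter, after 16 h compound exposure at 37 C.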

Chain of Retinoic acid receptor RXR-alpha (Homo sapiens) (P19793 whole entry, looked up): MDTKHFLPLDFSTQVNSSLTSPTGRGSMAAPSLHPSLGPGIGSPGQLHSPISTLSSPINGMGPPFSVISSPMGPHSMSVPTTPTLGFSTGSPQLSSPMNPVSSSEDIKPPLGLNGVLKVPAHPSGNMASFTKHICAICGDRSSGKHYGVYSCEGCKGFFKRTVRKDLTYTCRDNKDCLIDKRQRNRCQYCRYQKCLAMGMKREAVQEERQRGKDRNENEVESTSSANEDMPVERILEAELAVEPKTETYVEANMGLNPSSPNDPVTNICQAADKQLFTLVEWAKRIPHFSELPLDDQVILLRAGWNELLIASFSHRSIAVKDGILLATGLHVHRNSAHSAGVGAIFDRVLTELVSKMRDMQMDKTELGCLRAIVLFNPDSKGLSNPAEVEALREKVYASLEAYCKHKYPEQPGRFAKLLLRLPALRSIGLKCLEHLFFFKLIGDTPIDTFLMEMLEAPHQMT
Chain of Peroxisome proliferator-activated receptor delta (Homo sapiens) (Q03181 whole entry, looked up): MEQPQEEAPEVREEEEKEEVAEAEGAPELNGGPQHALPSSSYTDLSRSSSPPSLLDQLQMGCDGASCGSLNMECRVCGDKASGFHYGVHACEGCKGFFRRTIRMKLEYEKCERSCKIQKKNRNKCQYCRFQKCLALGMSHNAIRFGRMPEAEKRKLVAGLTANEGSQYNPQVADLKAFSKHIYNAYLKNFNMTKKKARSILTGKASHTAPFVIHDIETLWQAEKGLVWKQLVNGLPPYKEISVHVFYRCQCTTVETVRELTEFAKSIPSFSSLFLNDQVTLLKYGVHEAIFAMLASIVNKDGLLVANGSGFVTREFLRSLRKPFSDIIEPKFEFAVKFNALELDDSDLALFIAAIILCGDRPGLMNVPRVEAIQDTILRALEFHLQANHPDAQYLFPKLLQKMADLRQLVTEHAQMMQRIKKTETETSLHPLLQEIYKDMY
Chain of Vitamin D3 receptor (Homo sapiens) (P11473 whole entry, looked up): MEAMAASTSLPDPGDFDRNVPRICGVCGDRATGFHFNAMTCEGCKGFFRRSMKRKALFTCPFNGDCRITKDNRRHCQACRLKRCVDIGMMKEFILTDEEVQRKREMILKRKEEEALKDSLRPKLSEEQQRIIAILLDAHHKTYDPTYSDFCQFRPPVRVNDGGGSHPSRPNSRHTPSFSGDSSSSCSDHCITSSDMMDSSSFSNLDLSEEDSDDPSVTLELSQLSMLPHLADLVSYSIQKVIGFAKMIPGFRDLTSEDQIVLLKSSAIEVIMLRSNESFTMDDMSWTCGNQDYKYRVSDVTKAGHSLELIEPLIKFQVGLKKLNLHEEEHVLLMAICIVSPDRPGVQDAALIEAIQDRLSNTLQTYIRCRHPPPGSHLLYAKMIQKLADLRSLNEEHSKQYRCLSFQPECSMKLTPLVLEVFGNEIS
Chain of Bile acid receptor (Homo sapiens) (Q96RI1 whole entry, looked up): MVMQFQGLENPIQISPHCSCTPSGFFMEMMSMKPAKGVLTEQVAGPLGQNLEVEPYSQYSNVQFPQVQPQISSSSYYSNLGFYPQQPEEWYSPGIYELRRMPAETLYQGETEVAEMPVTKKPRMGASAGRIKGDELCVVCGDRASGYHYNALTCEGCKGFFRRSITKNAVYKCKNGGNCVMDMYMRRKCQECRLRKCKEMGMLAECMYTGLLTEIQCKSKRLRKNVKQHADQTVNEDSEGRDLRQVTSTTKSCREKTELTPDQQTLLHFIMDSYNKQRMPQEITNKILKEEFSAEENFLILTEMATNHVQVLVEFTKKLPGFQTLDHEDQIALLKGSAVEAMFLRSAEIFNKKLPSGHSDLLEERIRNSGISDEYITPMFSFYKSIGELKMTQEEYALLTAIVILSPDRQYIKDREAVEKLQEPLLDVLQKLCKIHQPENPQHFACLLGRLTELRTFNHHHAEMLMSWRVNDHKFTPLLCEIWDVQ

Regarding `CCCCOCCOC(C)=O`, the Potency result in experiment [1], in experiment [2], in [3], in experiment [4], in [5] and in [6] was “inactive” each time. Also, the Potency entry in [8], in experiment [9], in experiment [10], in experiment [11], in [12] and in experiment [13] was “inactive” each time. Also, the Potency result in [14], in [15] and in experiment [17] was “inactive” each time. In addition, the result in experiment [7] and in experiment [16] was inactive.
As to `COc1ccc(CO)cc1`, the Potency result in experiment [1], in experiment [3], in experiment [4], in [5], in experiment [6] and in experiment [8] was “inactive” each time. For the same molecule, the Potency result in experiment [9], in experiment [10], in experiment [11], in experiment [12], in [13] and in experiment [14] was “inactive” in each case. The Potency entry in [15] and in experiment [17] was “inactive” in each case. Moreover, the outcome in experiment [7] and in [16] was inactive.
On to `CC(C)CON=O`, for which the Potency result in experiment [1], in experiment [2], in experiment [3], in [18], in experiment [6] and in experiment [8] was “inactive” throughout. In addition, the Potency result in experiment [9], in experiment [10], in [11], in [12], in [13] and in experiment [14] was “inactive” each time. For the same molecule, the Potency entry in experiment [15] and in [17] was “inactive” each time. Also, the molecule was called inactive in [7] and in [16].
As for `O=[N+]([O-])c1ccc(Cl)c([N+](=O)[O-])c1`, the Potency in [1] was 19.8 µM (active) and 19.5 µM (active); in experiment [3] it was 24.9 µM (active) and 19.5 µM (active); in experiment [19], 54.9 µM (active); in [8] it was 22.2 µM (active) and 21.9 µM (active); in experiment [9], 14 µM (active) and 17.4 µM (active); in experiment [10], 19.8 µM (active) and 19.5 µM (active). For the same molecule, the Potency is 22.2 µM (active) and 49 µM (active) in [12]; 49.3 µM (active) and 21.7 µM (active) in [13]; 6.21 µM (active) and 6.86 µM (active) in [14]; 35.2 µM (active) and 34.7 µM (active) in experiment [15].
`Oc1ccc(Cl)cc1Cl`: the Potency entry in experiment [1], in [2], in [3], in experiment [18], in experiment [4] and in experiment [19] was “inactive” each time. For the same molecule, the Potency entry in [5], in experiment [6], in [8], in experiment [9], in [10] and in [11] was “inactive” each time. For the same molecule, the Potency result in [12], in experiment [13], in experiment [14], in [15] and in [17] was “inactive” throughout. Besides, the result in [7] and in experiment [16] was inactive.
For the molecule `COc1ccc(C=O)cc1OC`, the Potency entry in [1], in experiment [3], in experiment [6], in experiment [9], in experiment [10] and in experiment [11] was “inactive” each time. In addition, the Potency entry in experiment [12], in experiment [13], in experiment [14], in experiment [15] and in [17] was “inactive” in each case. The molecule was classed as inactive in [16].
For `CCOP(=O)(O)OCC` (tested in a mixture with another compound), the Potency result in [1] was “inactive and 21.7 µM (active)”; in experiment [3], “inactive and 19.3 µM (active)”; in experiment [19] it was “inactive and 43.3 µM (active)”; in experiment [6] it was “inactive and 48.6 µM (active)”; in experiment [9], “inactive and 17.2 µM (active)”; in experiment [12], “inactive and 24.3 µM (active)”. Moreover, the Potency result in experiment [13] is “inactive and 54 µM (active)”; in experiment [15], “inactive and 48.6 µM (active)”. Moreover, the Potency entry in experiment [11] and in experiment [17] was “inactive” each time. In [16], the result was inactive.
